# Results: paper PMC7862700, “An all-to-all approach to the identification of sequence-specific readers for epigenetic DNA modifications on cytosine”
# Assays:
# Assay in all cases: DAPPL (digital affinity profiling via proximity ligation, sequencing); 10 mM Tris-HCl pH 7.5, 50 mM NaCl, 1 mM DTT, 4% glycerol, room temperature, 30 min; GST-TFs on glutathione beads, 16-mer random dsDNA library, 0.1% formaldehyde crosslink after washing; high values mean tight binding
# FLI1 = biological target: T1, FLI1 (Homo sapiens, UniProt Q01543 1-452); conditions: protein: recombinant; tags: N-terminal GST; dsDNA, one strand shown
# T1 sequence: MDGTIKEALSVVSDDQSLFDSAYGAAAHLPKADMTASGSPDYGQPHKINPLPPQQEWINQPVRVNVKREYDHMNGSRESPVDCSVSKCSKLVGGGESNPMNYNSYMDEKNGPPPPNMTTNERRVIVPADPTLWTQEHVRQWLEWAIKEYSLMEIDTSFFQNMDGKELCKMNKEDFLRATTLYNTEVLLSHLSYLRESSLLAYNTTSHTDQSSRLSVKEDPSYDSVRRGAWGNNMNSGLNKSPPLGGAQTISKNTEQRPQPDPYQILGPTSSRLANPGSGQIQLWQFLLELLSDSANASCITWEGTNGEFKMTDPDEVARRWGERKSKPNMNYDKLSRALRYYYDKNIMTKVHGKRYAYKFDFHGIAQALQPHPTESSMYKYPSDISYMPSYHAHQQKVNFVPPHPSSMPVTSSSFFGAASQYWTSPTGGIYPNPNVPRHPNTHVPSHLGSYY
# Method in brief: (§1)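 Each value of binding signal is a hexamer's read frequency for a factor divided by the same hexamer's frequency in the tag-only sample. Barcoded, bead-captured GST fusions of human transcription factors made in yeast were pooled with that sample and incubated with 200 nmole of a random double-stranded 16-mer DNA library in Tris/NaCl/DTT/glycerol buffer at room temperature for 30 min. Washing, 0.1% formaldehyde crosslinking, proximity ligation, PCR and Illumina NextSeq500 sequencing followed.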
# ELK1 = biological target: T2, ELK1 (Homo sapiens, UniProt P19419 1-428); conditions: protein: recombinant; tags: N-terminal GST; dsDNA, one strand shown
# T2 sequence: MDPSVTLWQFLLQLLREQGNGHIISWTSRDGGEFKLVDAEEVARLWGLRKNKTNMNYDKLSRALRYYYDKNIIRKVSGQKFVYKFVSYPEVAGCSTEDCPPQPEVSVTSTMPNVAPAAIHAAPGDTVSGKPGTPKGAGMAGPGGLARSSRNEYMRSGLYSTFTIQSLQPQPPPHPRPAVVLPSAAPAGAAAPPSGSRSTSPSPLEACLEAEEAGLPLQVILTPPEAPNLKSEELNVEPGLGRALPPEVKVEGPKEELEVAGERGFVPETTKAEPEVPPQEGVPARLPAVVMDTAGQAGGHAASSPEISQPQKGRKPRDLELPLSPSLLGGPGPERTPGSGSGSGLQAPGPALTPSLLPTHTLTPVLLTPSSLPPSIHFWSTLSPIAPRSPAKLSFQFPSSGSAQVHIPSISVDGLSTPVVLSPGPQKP
# Method in brief: as §1
# GABPA = biological target: T3, GABPA (Homo sapiens, UniProt Q06546 1-454); conditions: protein: recombinant; tags: N-terminal GST; dsDNA, one strand shown
# T3 sequence: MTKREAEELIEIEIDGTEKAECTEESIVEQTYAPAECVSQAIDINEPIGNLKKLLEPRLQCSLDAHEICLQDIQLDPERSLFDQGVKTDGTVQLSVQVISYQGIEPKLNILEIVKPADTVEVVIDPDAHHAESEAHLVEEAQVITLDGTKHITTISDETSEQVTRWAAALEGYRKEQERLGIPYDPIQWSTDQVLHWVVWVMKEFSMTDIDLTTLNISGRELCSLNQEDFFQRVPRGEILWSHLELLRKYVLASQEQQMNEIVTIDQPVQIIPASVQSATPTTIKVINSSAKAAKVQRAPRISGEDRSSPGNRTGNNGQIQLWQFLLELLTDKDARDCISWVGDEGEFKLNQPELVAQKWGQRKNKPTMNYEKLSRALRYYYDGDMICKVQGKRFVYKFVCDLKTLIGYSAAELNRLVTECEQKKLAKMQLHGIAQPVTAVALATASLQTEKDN
# Method in brief: as §1
# ERG = biological target: T4, ERG (Homo sapiens, UniProt P11308 1-479); conditions: protein: recombinant; tags: N-terminal GST; dsDNA, one strand shown
# T4 sequence: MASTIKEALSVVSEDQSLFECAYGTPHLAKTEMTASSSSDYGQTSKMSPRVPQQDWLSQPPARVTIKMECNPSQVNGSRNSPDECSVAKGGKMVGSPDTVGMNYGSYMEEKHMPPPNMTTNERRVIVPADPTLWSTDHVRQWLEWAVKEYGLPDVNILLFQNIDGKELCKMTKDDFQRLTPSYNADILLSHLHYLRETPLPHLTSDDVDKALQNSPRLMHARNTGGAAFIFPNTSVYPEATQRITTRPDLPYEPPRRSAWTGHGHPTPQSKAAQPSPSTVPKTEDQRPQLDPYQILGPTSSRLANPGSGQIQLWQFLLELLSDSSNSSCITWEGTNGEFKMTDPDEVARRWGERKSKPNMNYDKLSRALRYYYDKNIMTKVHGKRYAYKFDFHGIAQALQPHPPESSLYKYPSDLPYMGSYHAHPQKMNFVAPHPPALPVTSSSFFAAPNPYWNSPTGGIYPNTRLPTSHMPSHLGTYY
# Method in brief: as §1
# ELF1 = ELF1 (Homo sapiens, UniProt P32519 1-619); conditions: protein: recombinant; tags: N-terminal GST; dsDNA, one strand shown
# Method in brief: as §1
# EHF = biological target: T5, EHF (Homo sapiens, UniProt Q9NZC4 1-300); conditions: protein: recombinant; tags: N-terminal GST; dsDNA, one strand shown
# T5 sequence: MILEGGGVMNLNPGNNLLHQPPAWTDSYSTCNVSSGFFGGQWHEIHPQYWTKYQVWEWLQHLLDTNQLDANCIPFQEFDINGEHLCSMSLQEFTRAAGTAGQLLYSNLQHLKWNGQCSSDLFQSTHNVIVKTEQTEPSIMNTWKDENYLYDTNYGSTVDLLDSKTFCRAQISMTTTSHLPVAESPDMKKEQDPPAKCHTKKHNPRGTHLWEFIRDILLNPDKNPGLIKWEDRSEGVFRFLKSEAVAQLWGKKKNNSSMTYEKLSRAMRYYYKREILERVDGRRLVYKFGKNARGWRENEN
# Method in brief: as §1
# SPI1 = SPI1 (Homo sapiens, UniProt P17947 1-270); conditions: protein: recombinant; tags: N-terminal GST; dsDNA, one strand shown
# Method in brief: as §1
# SPIB = SPIB (Homo sapiens, UniProt Q01892 1-262); conditions: protein: recombinant; tags: N-terminal GST; dsDNA, one strand shown
# Method in brief: as §1
# ELK3 = biological target: T6, ELK3 (Homo sapiens, UniProt P41970 1-407); conditions: protein: recombinant; tags: N-terminal GST; dsDNA, one strand shown
# T6 sequence: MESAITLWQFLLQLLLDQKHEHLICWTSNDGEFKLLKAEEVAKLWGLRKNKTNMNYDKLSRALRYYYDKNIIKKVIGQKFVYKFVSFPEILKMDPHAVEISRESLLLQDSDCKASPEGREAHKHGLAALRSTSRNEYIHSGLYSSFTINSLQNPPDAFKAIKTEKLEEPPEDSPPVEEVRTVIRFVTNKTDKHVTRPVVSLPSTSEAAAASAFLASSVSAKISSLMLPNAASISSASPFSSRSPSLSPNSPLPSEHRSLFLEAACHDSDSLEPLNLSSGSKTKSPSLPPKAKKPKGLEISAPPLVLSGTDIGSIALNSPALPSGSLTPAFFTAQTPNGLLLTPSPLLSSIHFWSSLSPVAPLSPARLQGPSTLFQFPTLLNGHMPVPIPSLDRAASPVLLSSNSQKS
# Method in brief: as §1
# FEV = biological target: T7, FEV (Homo sapiens, UniProt Q99581 1-238); conditions: protein: recombinant; tags: N-terminal GST; dsDNA, one strand shown
# T7 sequence: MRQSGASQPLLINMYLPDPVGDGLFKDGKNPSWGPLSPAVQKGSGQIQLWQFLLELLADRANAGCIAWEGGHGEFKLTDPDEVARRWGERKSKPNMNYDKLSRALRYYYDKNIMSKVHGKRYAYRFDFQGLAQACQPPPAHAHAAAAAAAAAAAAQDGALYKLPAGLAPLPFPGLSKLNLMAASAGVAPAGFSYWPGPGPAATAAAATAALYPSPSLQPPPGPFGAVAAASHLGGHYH
# Method in brief: as §1
# ETV5 = ETV5 (Homo sapiens, UniProt P41161 1-510); conditions: protein: recombinant; tags: N-terminal GST; dsDNA, one strand shown
# Method in brief: as §1
# HSF1 = HSF1 (Homo sapiens, UniProt Q00613 1-529); conditions: protein: recombinant; tags: N-terminal GST; chain copies: 3; dsDNA, one strand shown
# Method in brief: as §1
# SPIC = biological target: T8, SPIC (Homo sapiens, UniProt Q8N5J4 1-248); conditions: protein: recombinant; tags: N-terminal GST; dsDNA, one strand shown
# T8 sequence: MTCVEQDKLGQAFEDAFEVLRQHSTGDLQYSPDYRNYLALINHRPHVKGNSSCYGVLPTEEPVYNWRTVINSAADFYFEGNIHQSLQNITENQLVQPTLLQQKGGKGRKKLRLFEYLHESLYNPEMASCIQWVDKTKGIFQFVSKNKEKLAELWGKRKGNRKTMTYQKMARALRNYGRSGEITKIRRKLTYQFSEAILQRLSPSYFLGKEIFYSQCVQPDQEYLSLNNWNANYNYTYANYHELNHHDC
# Method in brief: as §1
# ELF4 = ELF4 (Homo sapiens, UniProt Q99607 1-663); conditions: protein: recombinant; tags: N-terminal GST; dsDNA, one strand shown
# Method in brief: as §1
# ELK4 = biological target: T9, ELK4 (Homo sapiens, UniProt P28324-2 1-405); conditions: protein: recombinant; tags: N-terminal GST; dsDNA, one strand shown
# T9 sequence: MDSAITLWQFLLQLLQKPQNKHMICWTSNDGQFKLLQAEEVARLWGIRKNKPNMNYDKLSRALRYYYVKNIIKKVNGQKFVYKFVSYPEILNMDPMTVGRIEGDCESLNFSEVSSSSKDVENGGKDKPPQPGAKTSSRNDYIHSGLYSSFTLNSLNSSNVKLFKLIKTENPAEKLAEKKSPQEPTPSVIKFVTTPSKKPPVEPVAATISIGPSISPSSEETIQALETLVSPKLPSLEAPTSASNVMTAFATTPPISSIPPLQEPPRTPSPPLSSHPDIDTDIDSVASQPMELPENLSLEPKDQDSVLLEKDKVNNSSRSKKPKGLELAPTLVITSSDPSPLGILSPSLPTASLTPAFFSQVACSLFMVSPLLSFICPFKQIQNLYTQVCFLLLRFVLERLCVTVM
# Method in brief: as §1
# ETV2 = biological target: T10, ETV2 (Homo sapiens, UniProt O00321 1-342); conditions: protein: recombinant; tags: N-terminal GST; dsDNA, one strand shown
# T10 sequence: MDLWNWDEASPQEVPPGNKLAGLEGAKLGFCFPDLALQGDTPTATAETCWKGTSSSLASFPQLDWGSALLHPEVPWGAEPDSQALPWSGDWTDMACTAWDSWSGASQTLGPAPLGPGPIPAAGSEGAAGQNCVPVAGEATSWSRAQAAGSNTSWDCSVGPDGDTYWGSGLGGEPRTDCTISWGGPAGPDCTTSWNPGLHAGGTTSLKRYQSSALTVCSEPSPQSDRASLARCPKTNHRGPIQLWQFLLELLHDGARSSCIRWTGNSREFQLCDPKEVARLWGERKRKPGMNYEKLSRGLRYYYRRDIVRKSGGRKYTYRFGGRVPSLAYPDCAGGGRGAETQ
# Method in brief: as §1
# ELF3 = biological target: T11, ELF3 (Homo sapiens, UniProt P78545 1-371); conditions: protein: recombinant; tags: N-terminal GST; dsDNA, one strand shown
# T11 sequence: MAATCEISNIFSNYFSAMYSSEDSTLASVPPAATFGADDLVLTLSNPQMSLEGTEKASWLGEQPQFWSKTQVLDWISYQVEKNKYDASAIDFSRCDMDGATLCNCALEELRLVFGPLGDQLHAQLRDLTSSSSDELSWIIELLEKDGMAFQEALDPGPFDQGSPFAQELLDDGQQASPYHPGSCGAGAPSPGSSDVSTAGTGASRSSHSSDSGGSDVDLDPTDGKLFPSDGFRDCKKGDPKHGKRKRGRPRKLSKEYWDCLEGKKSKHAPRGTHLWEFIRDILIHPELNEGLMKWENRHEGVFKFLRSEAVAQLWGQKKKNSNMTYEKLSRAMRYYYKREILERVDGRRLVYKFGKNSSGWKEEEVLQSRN
# Method in brief: as §1
# CRX = CRX (Homo sapiens, UniProt O43186 1-299); conditions: protein: recombinant; tags: N-terminal GST; dsDNA, one strand shown
# Method in brief: as §1
# ETV1 = ETV1 (Homo sapiens, UniProt P50549 1-477); conditions: protein: recombinant; tags: N-terminal GST; dsDNA, one strand shown
# Method in brief: as §1
# Chain of ELF1 (P32519 whole entry): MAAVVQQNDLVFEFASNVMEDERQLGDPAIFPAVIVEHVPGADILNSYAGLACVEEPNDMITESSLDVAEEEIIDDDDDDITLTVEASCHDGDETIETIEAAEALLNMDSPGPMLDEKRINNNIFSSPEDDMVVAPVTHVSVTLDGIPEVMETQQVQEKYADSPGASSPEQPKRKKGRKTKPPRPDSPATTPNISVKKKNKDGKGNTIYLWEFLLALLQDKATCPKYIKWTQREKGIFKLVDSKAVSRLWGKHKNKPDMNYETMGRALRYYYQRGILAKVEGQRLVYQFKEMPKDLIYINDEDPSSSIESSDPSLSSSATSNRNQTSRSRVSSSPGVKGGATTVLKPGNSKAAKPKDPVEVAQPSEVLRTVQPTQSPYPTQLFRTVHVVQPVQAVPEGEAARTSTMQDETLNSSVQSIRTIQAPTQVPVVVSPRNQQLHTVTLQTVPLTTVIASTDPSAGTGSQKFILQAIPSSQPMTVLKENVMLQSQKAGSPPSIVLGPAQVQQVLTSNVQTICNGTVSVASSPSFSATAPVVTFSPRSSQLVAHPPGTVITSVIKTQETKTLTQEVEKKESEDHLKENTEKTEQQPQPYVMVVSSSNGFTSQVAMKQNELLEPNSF
# Chain of SPIB (Q01892 whole entry): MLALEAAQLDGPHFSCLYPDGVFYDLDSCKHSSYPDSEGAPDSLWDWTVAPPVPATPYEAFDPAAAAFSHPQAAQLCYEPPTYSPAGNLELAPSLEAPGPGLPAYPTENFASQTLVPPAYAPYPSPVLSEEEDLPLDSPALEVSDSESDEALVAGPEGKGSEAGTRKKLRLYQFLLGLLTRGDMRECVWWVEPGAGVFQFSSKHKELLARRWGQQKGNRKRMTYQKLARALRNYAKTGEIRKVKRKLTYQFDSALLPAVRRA
# Chain of CRX (O43186 whole entry): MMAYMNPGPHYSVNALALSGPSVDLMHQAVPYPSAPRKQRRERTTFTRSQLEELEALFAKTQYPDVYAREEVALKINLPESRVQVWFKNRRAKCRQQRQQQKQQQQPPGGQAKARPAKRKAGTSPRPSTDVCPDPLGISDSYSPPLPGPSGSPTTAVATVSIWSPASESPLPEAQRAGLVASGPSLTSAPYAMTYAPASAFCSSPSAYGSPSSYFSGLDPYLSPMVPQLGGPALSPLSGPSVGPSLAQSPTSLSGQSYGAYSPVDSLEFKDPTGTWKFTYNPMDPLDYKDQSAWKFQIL
# Chain of ELF4 (Q99607 whole entry): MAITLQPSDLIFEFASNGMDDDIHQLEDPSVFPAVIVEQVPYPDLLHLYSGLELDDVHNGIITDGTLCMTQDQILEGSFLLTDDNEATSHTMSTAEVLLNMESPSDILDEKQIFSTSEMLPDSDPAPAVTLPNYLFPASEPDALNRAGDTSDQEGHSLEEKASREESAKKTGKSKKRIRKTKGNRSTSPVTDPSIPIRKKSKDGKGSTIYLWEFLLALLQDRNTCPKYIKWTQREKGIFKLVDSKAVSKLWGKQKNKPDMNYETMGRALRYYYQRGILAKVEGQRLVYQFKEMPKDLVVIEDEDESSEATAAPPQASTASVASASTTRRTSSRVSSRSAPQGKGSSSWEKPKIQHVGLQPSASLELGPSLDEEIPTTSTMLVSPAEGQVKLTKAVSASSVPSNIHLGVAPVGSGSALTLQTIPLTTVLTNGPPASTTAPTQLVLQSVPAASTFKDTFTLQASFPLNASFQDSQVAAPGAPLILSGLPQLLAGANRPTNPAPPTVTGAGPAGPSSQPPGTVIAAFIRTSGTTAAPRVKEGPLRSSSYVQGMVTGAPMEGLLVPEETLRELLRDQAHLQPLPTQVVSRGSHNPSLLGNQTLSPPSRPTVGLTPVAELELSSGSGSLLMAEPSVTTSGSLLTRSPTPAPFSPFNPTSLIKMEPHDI
# Chain of ETV5 (P41161 whole entry): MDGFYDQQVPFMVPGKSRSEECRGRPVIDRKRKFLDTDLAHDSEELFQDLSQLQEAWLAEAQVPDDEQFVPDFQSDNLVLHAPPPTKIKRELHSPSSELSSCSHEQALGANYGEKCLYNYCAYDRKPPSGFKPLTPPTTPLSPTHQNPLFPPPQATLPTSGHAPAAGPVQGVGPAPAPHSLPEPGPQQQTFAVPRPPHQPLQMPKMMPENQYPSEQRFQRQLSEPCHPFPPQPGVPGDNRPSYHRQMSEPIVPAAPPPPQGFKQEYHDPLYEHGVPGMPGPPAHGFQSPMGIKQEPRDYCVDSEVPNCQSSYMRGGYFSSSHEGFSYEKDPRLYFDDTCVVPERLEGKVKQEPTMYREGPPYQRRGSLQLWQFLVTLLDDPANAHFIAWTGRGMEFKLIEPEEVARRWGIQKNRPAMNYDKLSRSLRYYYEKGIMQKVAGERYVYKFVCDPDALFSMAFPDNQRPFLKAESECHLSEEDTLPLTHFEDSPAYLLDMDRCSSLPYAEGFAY
# Chain of HSF1 (Q00613 whole entry): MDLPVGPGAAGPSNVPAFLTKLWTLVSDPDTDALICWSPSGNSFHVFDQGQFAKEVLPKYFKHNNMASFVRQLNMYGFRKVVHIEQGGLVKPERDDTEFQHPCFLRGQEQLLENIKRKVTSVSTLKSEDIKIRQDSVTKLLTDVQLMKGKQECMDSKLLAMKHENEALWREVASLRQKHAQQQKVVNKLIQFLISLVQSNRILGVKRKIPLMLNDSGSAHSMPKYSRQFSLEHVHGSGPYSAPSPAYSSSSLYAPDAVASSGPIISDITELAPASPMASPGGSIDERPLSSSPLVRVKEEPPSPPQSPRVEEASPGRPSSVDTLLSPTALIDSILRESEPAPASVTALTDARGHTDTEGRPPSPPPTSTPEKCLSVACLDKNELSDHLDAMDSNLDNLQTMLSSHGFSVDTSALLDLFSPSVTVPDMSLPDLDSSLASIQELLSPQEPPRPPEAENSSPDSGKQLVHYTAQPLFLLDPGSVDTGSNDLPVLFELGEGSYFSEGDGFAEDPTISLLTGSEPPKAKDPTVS
# Chain of ETV1 (P50549 whole entry): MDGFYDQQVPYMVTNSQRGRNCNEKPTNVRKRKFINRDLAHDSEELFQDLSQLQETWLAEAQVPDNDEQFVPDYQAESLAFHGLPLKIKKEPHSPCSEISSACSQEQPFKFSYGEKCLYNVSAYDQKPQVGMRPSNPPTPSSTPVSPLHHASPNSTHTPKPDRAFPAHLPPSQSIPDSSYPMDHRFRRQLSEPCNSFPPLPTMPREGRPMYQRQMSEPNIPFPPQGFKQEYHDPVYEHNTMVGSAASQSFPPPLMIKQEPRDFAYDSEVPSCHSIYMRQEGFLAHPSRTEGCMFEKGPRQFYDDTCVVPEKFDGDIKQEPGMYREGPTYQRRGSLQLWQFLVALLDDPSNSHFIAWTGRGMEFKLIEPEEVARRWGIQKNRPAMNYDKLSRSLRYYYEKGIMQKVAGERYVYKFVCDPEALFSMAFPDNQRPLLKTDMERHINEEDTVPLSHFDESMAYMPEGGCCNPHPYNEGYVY
sequence,measurement,setting,value
TGTTAT,binding signal,FLI1,"1.37 fold enrichment (6-mer frequency, TF over GST control)"
same,binding signal,ELK1,"1.27 fold enrichment (6-mer frequency, TF over GST control)"
same,binding signal,GABPA,"1.36 fold enrichment (6-mer frequency, TF over GST control)"
same,binding signal,ERG,"1.41 fold enrichment (6-mer frequency, TF over GST control)"
same,binding signal,ELF1,"1.29 fold enrichment (6-mer frequency, TF over GST control)"
same,binding signal,EHF,"1.35 fold enrichment (6-mer frequency, TF over GST control)"
same,binding signal,SPI1,"1.38 fold enrichment (6-mer frequency, TF over GST control)"
same,binding signal,SPIB,"1.31 fold enrichment (6-mer frequency, TF over GST control)"
same,binding signal,ELK3,"1.24 fold enrichment (6-mer frequency, TF over GST control)"
same,binding signal,FEV,"1.34 fold enrichment (6-mer frequency, TF over GST control)"
same,binding signal,ETV5,"1.34 fold enrichment (6-mer frequency, TF over GST control)"
same,binding signal,HSF1,"1.31 fold enrichment (6-mer frequency, TF over GST control)"
same,binding signal,SPIC,"1.45 fold enrichment (6-mer frequency, TF over GST control)"
same,binding signal,ELF4,"1.39 fold enrichment (6-mer frequency, TF over GST control)"
same,binding signal,ELK4,"1.35 fold enrichment (6-mer frequency, TF over GST control)"
same,binding signal,ETV2,"1.3 fold enrichment (6-mer frequency, TF over GST control)"
same,binding signal,ELF3,"1.35 fold enrichment (6-mer frequency, TF over GST control)"
same,binding signal,CRX,"1.4 fold enrichment (6-mer frequency, TF over GST control)"
same,binding signal,ETV1,"1.42 fold enrichment (6-mer frequency, TF over GST control)"
